# According to PubChem BioAssay AID1878 (Sanford-Burnham Center for Chemical Genomics, 2009):
# Among all 1,000 compounds or so, about 200 (20%) were called active. Not all results are given here. Entries with a potency or affinity are not part of this list. A number with no mark means an inactive call. No stated cut-off is given here; in the data, active means inhibition above about 55%; inactive means the rest.
# Target: Dual specificity protein phosphatase 3 (Homo sapiens) (UniProt P51452)
# Test: VHR1 phosphatase inhibitors, biochemical (AID 1878)
# Details: recombinant VHR phosphatase, fluorogenic substrate; at 13.3 µM; active compounds read high
# Chain of Dual specificity protein phosphatase 3 (Homo sapiens) (P51452 whole entry, looked up): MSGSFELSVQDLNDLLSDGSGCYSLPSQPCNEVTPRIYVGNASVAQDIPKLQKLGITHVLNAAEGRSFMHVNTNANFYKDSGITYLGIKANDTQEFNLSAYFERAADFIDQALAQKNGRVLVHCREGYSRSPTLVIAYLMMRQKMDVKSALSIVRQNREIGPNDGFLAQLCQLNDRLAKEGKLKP
row,SMILES,inhibition
1,COc1ccc(NC(C)=O)cc1NC(=O)CSc1nnc(C2CCCCC2)n1N,0.2%
2,CCOc1ccccc1CN1CCC(n2nccc2NC(=O)C2CCCC2)CC1,-19.2%
3,CCc1nn(CC(=O)NCc2ccccc2Cl)c(=O)c2cccn12,17.5%
4,N#C/C(=C\c1ccc(OCc2ccc(Br)cc2)cc1)C(=O)Nc1cccc(C(=O)O)c1,87.5% (active)
5,NC(=S)N/N=C/c1ccc2cccc(OCc3ccccc3)c2n1,9.9%
6,CCCCCCN1CC(=O)N2Cc3[nH]c4ccccc4c3C[C@H]2C1=O,11.5%
7,Cn1cc(Cl)c(C(=O)Nc2nccs2)n1,25.2%
8,O=C(CCN1C(=O)/C(=C\C=C\c2ccccc2)SC1=S)Nc1ccc(C(=O)O)cc1,98.7% (active)
9,CCCNC(=O)CN1C(=O)COc2ccc(S(=O)(=O)N3CC(C)CC(C)C3)cc21 (stereo unspecified),5%
10,COc1ccccc1CN1CCCC(CN(CCN(C)C)C(=O)C2CCCC2)C1 (stereo unspecified),-18.4%
11,CCOc1ccc(C(=O)N2CCC3(CC2)NCCc2[nH]cnc23)cc1,-8.9%
12,CC(C)CCNC(=O)CN(C(=O)CCC(=O)Nc1ccccn1)c1ccc2c(c1)OCCO2,5.2%
13,CCc1cc2c(C)ccc(C)c2nc1SCC(=O)Nc1c[nH]c(=O)[nH]c1=O,27.1%
14,COc1ccccc1CNC(=O)C1Cc2cc(S(=O)(=O)N3CCCCC3)ccc2N1C(C)=O (stereo unspecified),28.1%
15,COc1cc(NC(=O)CCc2nnc3ccc(N4CCCCC4)nn23)cc(OC)c1OC,-6.5%
16,COc1ccc(CN(C)Cc2c(O)ccc3ccccc23)cc1,-9%
17,O=C(Nc1ccc(Br)cc1F)c1ccc2nsnc2c1,0.8%
18,COc1ccc(-c2n[nH]c3c2CN(C(=O)c2ccc(OC)c(OC)c2)CC3)cc1,-2.9%
19,COC(=O)[C@@]1(Cc2ccc(F)cc2)[C@H]2c3cc(C(=O)N4CCCC4)n(CCc4ccccn4)c3C[C@H]2CN1C(=O)c1ccccc1,-0.9%
20,O=C(N/N=C/c1cccc([N+](=O)[O-])c1)c1cc2c(ccc3ccccc32)o1,98% (active)
21,COC(=O)C1(C)NC(c2ccc(Cl)cc2)C2C(=O)N(c3ccccc3)C(=O)C21 (stereo unspecified),-6.5%
22,CSc1ncccc1C(=O)NC1CCN(Cc2ccccc2)CC1,2.3%
23,O=C(Nc1cccc2ncccc12)c1ccccc1F,-0.8%
24,Cc1ccc(-n2ncc3c2CCCC3NC(=O)CCc2cnccn2)cc1C (stereo unspecified),-2.7%
25,Cc1ccc2oc(Nc3nc(-c4ccccc4)cc(=O)[nH]3)nc2c1,61.1% (active)
26,O=C(c1ccc(NC2=NC3CS(=O)(=O)CC3S2)cc1)N(CCO)Cc1ccccc1 (stereo unspecified),0.9%
